Experimental data taken from PubChem BioAssay (NCATS).
Inconclusive results are not listed. Activity calls are given as the source filed them. Calls come from the whole dose curve; as a rule, active = well fitted cell-killing curve with a large enough effect; inconclusive = small, poorly fitted or top-dose-only effect, or effect the other way; inactive = no such curve, though single readings can be large or run the other way. Non-standard residues stand in square brackets, D forms with d. Residues, ends and D or L forms follow the SMILES beside them. *: point of attachment. Nva = CCC[C@H](N)C(=O)O; Cbz = O=C(OCc1ccccc1)*

Assay: Quantitative High-Throughput drug screen in 47 multiple myeloma cell lines against the NCATS MIPE library collection: KMS20_JCRB cell viability assay (AID 1918973); note: nearly all actives have a fitted effect of over 45% in size
Settings: CellTiter-Glo ATP, 48 h; series mostly up to 45.8 µM
Description: PI: Beverly A. Mock Ph.D.
Laboratory of Cancer Biology and Genetics,
Center for Cancer Research, National Cancer Institute,
National Institute of Health, Bethesda, Maryland
Drug resistance and disease progression are common in multiple myeloma (MM) patients, underscoring the need for new therapeutic combinations. […] We hypothesized that effective combinations would reduce MYC expression and enhance p16 activity. […] These preclinical data identify potentially useful drug combinations for evaluation in drug-resistant MM and reveal potential mechanisms of combined drug sensitivity.
Described herein is the primary MIPE qHTS used to cherrypick compounds. Validated compounds were then further tested for potential synergistic activiy.
[1] Peat TJ, Gaikwad SM, Dubois W, Gyabaah-Kessie N, Zhang S, Gorjifard S, Phyo Z, Andres M, Hughitt VK, Simpson RM, Miller MA, Girvin AT, Taylor A, Williams D, D'Antonio N, Zhang Y, Rajagopalan A, Flietner E, Wilson K, Zhang X, Shinn P, Klumpp-Thomas C, McKnight C, Itkin Z, Chen L, Kazandijian D, Zhang J, Michalowski AM, Simmons JK, Keats J, Thomas CJ, Mock BA. Drug combinations identified by high-throughput screening promote cell cycle transition and upregulate Smad pathways in myeloma. Cancer Lett. 2023 Aug 1;568:216284. doi: 10.1016/j.canlet.2023.216284. Epub 2023 Jun 24. PMID: 37356470; PMCID: PMC10408729.
SEQUENCE No. (e.g., 1, 2, 3, etc.); […] (e.g., Cells, Incubation, Reagent, etc.); VALUE and DESCRIPTION.
1; Cells; 5 uL; white, solid bottom 1536-well Greiner assay plate.
2; Compounds; 23 nL; Kalypsis pin tool (Wako USA) equipped with a 1536-well pin head to transfer to the assay plates.
3; Incubation; 48 hours; 37C incubation.
4; Reagent;5uL; CellTiter Glo (Promega).
5; Detector; 425V; Luminescence; Viewlux PerkinElmer.
NOTES (numbers refer to Sequence numbers above)
1. The cell-based screening methods employed in this study were like those previously published. Briefly, the corresponding myeloma cell lines were screened in 1,536-well plates with 500 cells, 5-uL per well for inhibition of cell viability (assessed by measuring ATP levels with CellTiterGlo).
2. NCATS MIPE 4.0 library of approved and investigational drugs were added using the Kalypsis pin tool. Wells treated with DMSO only for 100% viability and media only wells for 0% viability were used as controls.
3. The assay plates were covered and incubated for 48 hours in a 37C, 5% CO2 incubator with controlled humidity.
4. After 48 hours, CellTilter-GloTM luminescent substrate mix (Promega) reagent was added to the assay plate and plates we incubated for 5 min at room temperature.
5. Signal was measured as median relative luminescence units on a ViewLux (PerkinElmer) multiplate reader.
[1] Heske CM, Davis MI, Baumgart JT, Wilson K, Gormally MV, Chen L, Zhang X, Ceribelli M, Duveau DY, Guha R, Ferrer M, Arnaldez FI, Ji J, Tran HL, Zhang Y, Mendoza A, Helman LJ, Thomas CJ. Matrix Screen Identifies Synergistic Combination of PARP Inhibitors and Nicotinamide Phosphoribosyltransferase (NAMPT) Inhibitors in Ewing Sarcoma. Clin Cancer Res. 2017 Dec 1;23(23):7301-7311. doi: 10.1158/1078-0432.CCR-17-1121. Epub 2017 Sep 12. PMID: 28899971; PMCID: PMC6636827.
Potency is the fitted concentration of half-maximal effect.

Row | SMILES | Potency
1 | NC(=O)Nc1cc(-c2ccc(CN3CCOCC3)cc2)sc1C(N)=O | 2640 nM (active)
2 | c1ccc(CNc2nc(NCc3ccccc3)c3ccccc3n2)cc1 | 8330 nM (active)
3 | CCOC(=O)C=C[C@H](C[C@@H]1CCNC1=O)NC(=O)[C@@H](CC(=O)[C@@H](NC(=O)c1cc(C)on1)C(C)C)Cc1ccc(F)cc1 | inactive
4 | COc1ccc(S(=O)(=O)Nc2cccnc2Nc2ccc(O)cc2)cc1 | 83.3 nM (active)
5 | C[C@@H]1C(=O)O[C@H]2CC34[C@H]5C[C@@H](C(C)(C)C)C36[C@H](OC(=O)[C@@H]6O)O[C@@]4(C(=O)O5)[C@]21O (stereo not given in full) | inactive
6 | C#CCC(Cc1cnc2nc(N)nc(N)c2n1)c1ccc(C(=O)N[C@@H](CCC(=O)O)C(=O)O)cc1 (stereo not given in full) | inactive
7 | C[C@H](O)[C@@H]1C(=O)N2C(C(=O)O)=C(S[C@@H]3CN[C@H](CNS(N)(=O)=O)C3)[C@@H](C)[C@@H]12 | inactive
8 | O=C1NC(=O)[C@@H](c2cn3c4c(cccc24)CCC3)[C@H]1c1c[nH]c2ccccc12 | 105 nM (active)
9 | O=C(O)c1ccc(Nc2ncc3c(n2)-c2ccc(Cl)cc2C(c2c(F)cccc2F)=NC3)cc1 | 14800 nM (active)
10 | CC(C)C[C@H](NC(=O)CNC(=O)c1cc(Cl)ccc1Cl)B1OC(=O)CC(CC(=O)O)(C(=O)O)O1 (stereo not given in full) | 166 nM (active)
11 | CC(C)C[C@@H](C=O)NC(=O)[C@H](CC(C)C)NC(=O)[C@H](CC(C)C)NC(=O)OCc1ccccc1 (Cbz-Leu-Leu-Leu-aldehyde) | 526 nM (active)
12 | CC[C@@]1([C@@H]2O[C@@H]([C@H]3O[C@@](O)(CO)[C@H](C)C[C@H]3C)C[C@H]2C)CC[C@H]([C@]2(C)CC[C@]3(C[C@H](O)[C@@H](C)[C@@H]([C@@H](C)[C@@H](OC)[C@H](C)C(=O)O)O3)O2)O1 | 51.2 nM (active)
13 | FC(F)c1nc2ccccc2n1-c1nc(N2CCOCC2)nc(N2CCOCC2)n1 | 332 nM (active)
14 | CN(C)c1ccc2cc(C(=O)N[C@@H](CCCN=C(N)CCl)C(=O)NCc3ccccc3)ccc2c1 | 8330 nM (active)
15 | Cc1[nH]c(C=C2C(=O)Nc3ccccc32)c(C)c1CCC(=O)O | 11800 nM (active)
16 | COc1cc2c(cc1OC)[C@@H]1C(=O)c3ccc4c(c3O[C@@H]1CO2)C=CC(C)(C)O4 | 6620 nM (active)
17 | CC(=O)NC(CS)C(=O)O (stereo not given) | inactive
18 | NC(=O)c1ncn([C@@H]2O[C@H](CO)[C@@H](O)[C@@H]2O)c1O | inactive
19 | Oc1cc(-c2nc(-c3ccccc3)[nH]c2-c2ccncc2)ccc1Cl | 8330 nM (active)
20 | Cn1cnc2c(F)c(Nc3ccc(Br)cc3F)c(C(=O)NOCCO)cc21 | 66.2 nM (active)

Row | SMILES | Potency
21 | Nc1nc(=O)n([C@H]2CSC(CO)O2)cc1F (stereo not given in full) | inactive
22 | CCC[C@@H](C=O)NC(=O)[C@H](CC(C)C)NC(=O)[C@H](CC(C)C)NC(=O)OCc1ccccc1 (Cbz-Leu-Leu-[Nva]-aldehyde) | 187 nM (active)
23 | NC[C@H]1O[C@H](O[C@H]2[C@@H](O)[C@@H](O[C@H]3O[C@H](CO)[C@@H](O)[C@H](N)[C@@H]3O)[C@H](N)C[C@@H]2N)[C@H](N)C[C@H]1O | inactive
24 | C[C@@H](Oc1ccc2[nH]nc(C=Cc3cnn(CCO)c3)c2c1)c1c(Cl)cncc1Cl | 4180 nM (active)
25 | N[C@H]1CN(c2c(F)cc3c(=O)c(C(=O)O)cn(C4C[C@@H]4F)c3c2Cl)CC12CC2 (stereo not given in full) | inactive
26 | CC(C)[C@H](CO)Nc1nc(Nc2cccc(Cl)c2)c2ncn(C(C)C)c2n1 | 20900 nM (active)
27 | CC(C)N1[N]C(=C2C=c3cc(O)ccc3=N2)c2c(N)ncnc21 | 743 nM (active)
28 | NC(=O)Nc1sc(-c2ccc(F)cc2)cc1C(N)=O | 1660 nM (active)
29 | O=C(C=CC#Cc1cccc(NS(=O)(=O)c2ccccc2)c1)NO | 2350 nM (active)
30 | CC(=O)SCC(Cc1ccccc1)C(=O)NCC(=O)OCc1ccccc1 (stereo not given) | 2350 nM (active)
31 | OCc1ccccc1O[C@@H]1O[C@H](CO)[C@H](O)[C@H](O)[C@H]1O | inactive
32 | O=C(CCCCCCC(=O)Nc1cccnc1)NO | 3320 nM (active)
33 | CN1CCCN(C(=O)c2cccc(-c3ccc(C=C4C(=O)Nc5ccc(Cl)cc54)o3)c2)CC1 | 4690 nM (active)
34 | CN[C@@H]1C[C@H]2O[C@@](C)([C@H]1OC)n1c3ccccc3c3c4c(c5c6ccccc6n2c5c31)C(=O)N[C@H]4O | 148 nM (active)
35 | O=C(c1ccc(F)cc1)N1CCC[C@H](c2nc(-c3ccc(F)cc3)no2)C1 | inactive
36 | Cc1nc(NC(=O)N2CCC[C@@H]2C(N)=O)sc1-c1ccnc(C(C)(C)C(F)(F)F)c1 | 1480 nM (active)
37 | COc1cc2ncnc(Nc3cccc(Br)c3)c2cc1OC | 743 nM (active)
38 | Cn1c(Nc2ccc(C(F)(F)F)cc2)nc2cc(Oc3ccnc(-c4ncc(C(F)(F)F)[nH]4)c3)ccc21 | 11800 nM (active)
39 | COC1=C2C[C@@H](C)C[C@H](OC)[C@@H](O)[C@@H](C)C=C(C)[C@H](OC(N)=O)[C@@H](OC)C=CC=C(C)C(=O)NC(=CC1=O)C2=O | 41.8 nM (active)
40 | COC[C@H](NC(=O)c1cnc(C)s1)C(=O)N[C@@H](COC)C(=O)N[C@@H](Cc1ccccc1)C(=O)[C@@]1(C)CO1 | 132 nM (active)
